This is a sample that favours compounds with a hit; in the whole collection about 3.4% have one here.
Vif imaging: blocks HIV Vif function; inhibition, % at 7.49 µM; HEK293T cells, Vif self-association by quenched fluorescence, imaging, 24 h; AID 602346; 340,000 compounds, 0.35% hits; in the data active = inhibition above about 50%, passing the limit was not always enough
esBAF inh: inhibitors of esBAF chromatin remodeling in mouse ES cells. Bmi1-luciferase knock-in reporter, 24 h; 100% = twice the neutral-well signal. reporter increase, % at 12.5 µM. 350,000 compounds, 2% hits. AID 602393; in the data active = activation above about 40%;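 note: 0% = median of the plate's neutral control wells and 100% = double that signal; a rise in the Bmi1 reporter signal indicates esBAF inhibition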
HSF-1 act: increases HSF-1 driven luciferase reporter signal; activation, % at 9 µM; NIH3T3-HGL HSF-1 luciferase reporter, MG132, 8 h; 100% = twice DMSO control signal; AID 504408; 300,000 compounds, 1.7% hits;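 active = mean replicate activation of at least 50% with a set share of replicates each reaching 50%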;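 note: 0% = median of the neutral control wells and 100% = twice that signal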
HSF1 inh: HSF1 inhibition | activity change, negative = inhibition, % at 7.5 µM (by protocol) | 300,000 compounds, 0.77% hits | AID 2098 | NIH3T3-HGL HSE-luciferase, MG132-induced, luminescence 8 h; hits give low values;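 active = more than half of replicate wells show activity change below -50%, luminescence cut by over half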;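 note: luciferase reports HSF-1 transcriptional activity via heat shock element; 0% = median of DMSO wells and -100% = zero luminescence signal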
* hit, by the source's call; ? = inconclusive; . = no result given.

SMILES	Vif imaging	esBAF inh	HSF-1 act	HSF1 inh
COCCn1c(C)cc(/C=C2/NC(=O)N(c3cccc(Cl)c3)C2=O)c1C	-3.1	.	-52.7	?
CC(=O)c1ccc(-c2ccc(C(=O)NCC(c3ccco3)N(C)C)o2)cc1 (configuration not stated)	-0.6	80.4*	.	.
Cc1nnc(N2C(=O)c3cccc4cccc(c34)C2=O)s1	1.1	.	-63.3	-55.1*
O=C(C1CCCC1)N1[C@@H]2CNc3ccccc3[C@@H]2[C@@H]1CO	.	-0.2	.	.
CNC[C@@H]1Oc2c(NS(=O)(=O)c3c(C)noc3C)cccc2C(=O)N([C@H](C)CO)C[C@@H]1C	.	-4.3	.	.
COc1cccc(C(=O)Oc2ccc(/C=N/Nc3ccc(C(=O)O)cc3)cc2OC)c1	1.1	-7.8	-37.8	-33.5
Cc1cccc(CSc2cccc3cccnc23)c1	3.1	38.4	288.4*	232.4
CCCN(CC(=O)Nc1ccccc1C)C(=O)c1ccc2ccccc2n1	-4.2	-0.3	-3.2	-7.9
CC(C)NC(=O)N(C)C[C@H]1OCCCC[C@H](C)Oc2ccc(NC(=O)Nc3ccc(F)cc3)cc2C(=O)N([C@@H](C)CO)C[C@H]1C	.	-7.1	.	.
Nc1c(-c2ccccc2)cnc2cc(-c3ccccc3)nn12	-9.9	.	43.3	12.4
O=[N+]([O-])/C=C\c1ccc(N2CCCC2)c(F)c1	10.1	2.8	79.2*	47.3
COc1cc(C(=O)OCCN2CCOCC2)ccc1O	1.9	9.2	-1.5	-6.1
CC(C)NC(=O)Nc1ccc2c(c1)C(=O)N([C@@H](C)CO)C[C@H](C)[C@H](CN(C)C)O2	.	-0.9	.	.
CCNC(=O)C[C@H]1CC[C@H]2[C@@H](COC[C@@H](O)CN2C(=O)Nc2ccc3c(c2)OCO3)O1	.	53.3*	.	.
CC(/C=C1\SC(=S)N(CCCC(=O)Nc2ccc(C(=O)O)cc2)C1=O)=C\c1ccccc1	11.6	.	60.8*	10.7
COc1ccc2nc(N3C(=O)C(O)=C(C(=O)c4ccco4)C3c3ccc(C)o3)sc2c1 (configuration not stated)	-13.0	3.0	.	.
CC(=O)Nc1cccc(NC(=O)c2ccco2)c1	-0.5	-3.9	4.8	-3.7
CCOC(=O)c1ccc(N=Cc2c(O)c3ccccc3oc2=O)cc1	-13.0	5.6	-14.8	-17.5
CNC(=O)c1c(Cl)cnn1-c1ccc(C)cc1	-0.7	.	?	13.6
O=C(Nc1nc2ccc(F)cc2s1)C1=COCCO1	-20.1	-67.9	-9.3	-7.7
CCC(Oc1ccccc1)C(=O)Nc1nc2ccccc2[nH]1 (configuration not stated)	3.8	52.9*	19.5	10.5
C/C(=N/NC(=O)c1ccco1)c1ccc(NC(=O)c2ccc(Br)o2)cc1	1.1	46.9*	?	26.1
COc1c(O)c(O)c2oc(-c3ccccc3)cc(=O)c2c1OC	-2.6	-9.0	-4.8	-4.1
Cc1ccc(S(=O)(=O)NCCC(=O)OC(C)C(=O)NC2CC2)cc1 (configuration not stated)	-2.6	-5.1	.	.
c1ccc2oc(SCc3cn4ccccc4n3)nc2c1	3.5	.	64.0*	47.9
SMILES	Vif imaging	esBAF inh	HSF-1 act	HSF1 inh
O=C(CN1C(=O)NC2(CCCCCC2)C1=O)c1ccc(Cl)cc1	-1.0	51.6*	.	.
COc1ccc(C#Cc2ccc3c(c2)[C@H]2[C@H](CCN2C(=O)CC2CC2)[C@H](CO)N3)cc1	.	-1.2	.	.
COc1ccc(C(=O)Nc2nnc(-c3ccccc3)s2)cc1	3.1	46.6*	6.0	23.5
CCOc1ccc(N=Nc2ccc(O)c3ncccc23)cc1	6.7	-10.1	89.3*	54.1
C[C@@H]1CN([C@H](C)CO)S(=O)(=O)c2ccc(C#CC(C)(C)O)cc2O[C@H]1CN(C)CC1CCCC1	.	-16.1	.	.
C(=N\Nc1nc2ccccc2[nH]1)/c1ccccc1	-9.0	55.0*	199.1*	138.2
CN(C)Cc1cn(CC[C@H]2CC[C@H](NC(=O)Nc3ccc4c(c3)OCO4)[C@H](CO)O2)nn1	.	1.5	.	.
O=C(Nc1ccc2oc(-c3ccccc3)nc2c1)c1ccncc1	-15.4	54.1*	5.5	5.0
COc1ccc(-n2nc(C(=O)NCC(=O)N3CCC(C)CC3)c3ccccc3c2=O)cc1Cl	3.7	47.3*	16.9	3.7
COc1ccc(NC(=O)CSc2ccccc2)c([N+](=O)[O-])c1	22.1	57.4*	22.2	17.0
CC(=O)c1sc(-c2ccccc2)cc1N	-1.8	.	-7.9	-3.4
C=CCn1c(O)c(N=Nc2ccccc2[N+](=O)[O-])c2ccccc21	-1.5	57.9*	.	.
CC(C)c1ccc(NC(=O)N2CCOCC2)cc1	-4.4	44.8*	2.9	-3.7
COc1cc(OC)cc(C(=O)Nc2ccc(-c3nc4ccccc4o3)cc2)c1	8.5	14.1	-2.5	2.4

Screening data deposited in PubChem by Broad Institute.
